# Values joined by “and” are separate entries in the source; they are usually repeats but may differ in a detail not shown here. Identical values can stand only once. Records with an inconclusive call do not appear. Where a call stands in place of a potency, no number is given. A structure can be active in one record and inactive in another. Active and inactive are the calls of the source. Unless noted, the call rests on the fitted dose curve; in most records, active means well fitted curve in the direction sought with a large enough effect; inconclusive means small, poorly fitted or top-dose-only effect, or another doubt; inactive means no such curve, though single readings can be large; an effect the other way counts as inactive or inconclusive.
# Tests used:
# [1] = Primary qHTS for inhibitors of La Crosse Virus (LACV) - induced cell death in SH-SY5Y cells (AID 1508616);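 further: top concentration of the series differs between compounds; higher means more rescue of cells from virus-induced death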
# In short: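 Rescue of virus-induced death was read as ATPLite luminescence after 6 days at 37C, scaled between DMSO wells with LACV and without virus. Cells were SH-SY5Y, 6000/well, infected at 0.01 MOI after compound addition.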
# [2] = A High-Content qHTS Against Drug Library for the Identification of Small Molecules that Inhibit DYT1 Early Onset Primary Dystonia-Associated Cell Pathology (AID 1645839; calls by dose curve; further: series mostly up to about 46 µM)
# In short: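 Induced EGFP-delE TorsinA cells are imaged after 48 h of compound treatment. Punctate fusion-protein distribution gives the %pathology value, while nuclei counts flag toxicity. Wild-type EGFP-hTOR1A cells define the normal pattern.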
# [3] = target: Cytochrome P450 2D6 (Homo sapiens) (UniProt P10635); assay: Cytochrome P450 family 2 subfamily D member 6 (CYP2D6) small molecule antagonists: luciferase biochemical (cell-free) qHTS assay (AID 1645840; active means well fitted curve in the direction sought with a large enough effect in the repeat runs; an effect the other way counts as inactive or inconclusive; further: nearly all actives have a fitted effect of over 55% in size; further: potency means the concentration at half of the fitted maximal effect)
# In short: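 P450-Glo CYP2D6 system: proluciferin substrate converted by enzyme to luciferin, read by luminescence proportional to activity. Enzyme-substrate mix with compound 10 min at room temperature, then NADPH regeneration 1 h before detection reagent.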
# [4] = target: Cytochrome P450 2C9 (Homo sapiens) (UniProt P11712); assay: Cytochrome P450 family 2 subfamily C member 9 (CYP2C9) small molecule antagonists: luciferase biochemical (cell-free) qHTS assay (AID 1645842; active means well fitted curve in the direction sought with a large enough effect in the repeat runs; an effect the other way counts as inactive or inconclusive; further: nearly all actives have a fitted effect of over 55% in size; further: potency means the concentration at half of the fitted maximal effect)
# In short: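 P450-Glo CYP2C9 system: proluciferin substrate with enzyme in mix containing 0.4% BSA, 10 min at room temperature, then NADPH regeneration solution added and incubated 1 h at 37C. Detection reagent stopped reaction; luminescence read after 20 min as RLU.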
# [5] = Primary qHTS for inhibitors of nuclear receptor binding SET domain protein 2 (NSD2) in an isogenic RCH-ACV NSD2 p.E1099K mutant (9B) (AID 1645876); further: nearly all actives have a fitted effect of over 70% in size
# [6] = Primary qHTS for inhibitors of nuclear receptor binding SET domain protein 2 (NSD2) in an RCH-ACV wild type WT cells (2C) (AID 1645877); further: nearly all actives have a fitted effect of over 70% in size; further: potency means the concentration at half of the fitted maximal effect
# [7] = Primary qHTS for small molecule stabilizers of the endoplasmic reticulum resident proteome: Secreted ER Calcium Modulated Protein (SERCaMP) assay (AID 1508630)
# In short: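 The SH-SY5Y reporter protocol was run at 3 concentrations up to 38.3 uM (primary) or 11 concentrations (follow-up): 16 h compound, 100 nM thapsigargin for 4 h, then extracellular luciferase luminescence.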
# [8] = target: Calcium and integrin-binding protein 1 (Homo sapiens) (UniProt Q99828); assay: Primary qHTS for Identification of Calcium Integrin Binding Protein 1 (CIB1) Competitor (AID 1508620);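 further: GST tagged CIB1 binding a fluorescein labelled alphaIIb integrin peptide tracer; top concentration of the series differs between compounds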
# In short: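 Fluorescence polarization competition: CIB1-GST (1 uM final) preincubated with compound 15 min at room temperature, then FITC-labeled alphaIIb peptide (100 nM final) added for another 15 min. Polarization read at Ex 480/Em 540.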
# [9] = target: Papain (Carica papaya) (UniProt P00784); assay: Primary qHTS assay for inhibitors of the protease papain (AID 1645873);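 further: papain turnover of Z-FR-AMC read as the AMC fluorescence gain over 10 min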; further: potency means the concentration at half of the fitted maximal effect
# [10] = target: Rap guanine nucleotide exchange factor 3 (Homo sapiens) (UniProt O95398); assay: Confirmatory qHTS for agonist of cAMP-regulated guanine nucleotide exchange factor 3 (EPAC1) (AID 1645881);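 further: EPAC1 catalysed release of BODIPY-GDP from Rap1B seen as fluorescence loss; nearly all actives have a fitted effect of over 75% in size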
# [11] = target: Rap guanine nucleotide exchange factor 4 (Homo sapiens) (UniProt Q8WZA2); assay: Confirmatory qHTS for agonist of cAMP-regulated guanine nucleotide exchange factor 4 (EPAC2) (AID 1645884);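 further: nucleotide exchange releases bodipy-GDP from Rap1 and this lowers its fluorescence; nearly all actives have a fitted effect of over 65% in size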
# [12] = target: Rap guanine nucleotide exchange factor 3 (Homo sapiens) (UniProt O95398); assay: Confirmatory qHTS for antagonist of cAMP-regulated guanine nucleotide exchange factor 3 (EPAC1) (AID 1645880); further: nearly all actives have a fitted effect of over 55% in size
# In short: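 Released BODIPY-GDP fluoresces less than Rap1-bound BODIPY-GDP; the signal is followed at 480/540 nm at 5-min intervals over 30 min, after 5 min at room temperature. Reactions contain 100 nM EPAC1, 250 nM RAP1B-BODIPY-GDP and 50 uM GDP; results are normalized to ATA and DMSO.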
# [13] = target: Calcium and integrin-binding protein 1 (Homo sapiens) (UniProt Q99828); assay: Validation qHTS for Identification of Calcium Integrin Binding protein 1 (CIB1) Competitor (AID 1508618)
# In short: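 Fluorescence polarization with 1 uM CIB1-GST and 100 nM FITC-alphaIIb peptide in HEPES pH 7.4, NaCl, 5 mM CaCl2, Tween20. Compounds at up to 114 uM final, preincubated with protein 15 min; read after 15 min more at RT.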
# [14] = Counterscreen qHTS for small molecule stabilizers of the endoplasmic reticulum resident proteome: GLuc-NoTag assay (AID 1508627); further: series mostly up to about 76 µM
# In short: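 Secreted GLuc lacking the SERCaMP modification is measured in SH-SY5Y cells exposed to compound for 19 h and then to thapsigargin (100 nM, 4 h) to deplete ER calcium; hits retested at 11 concentrations, up to 76.6 uM.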
# [15] = Confirmatory qHTS for small molecule stabilizers of the endoplasmic reticulum resident proteome: Secreted ER Calcium Modulated Protein (SERCaMP) assay (AID 1508628); further: series mostly up to about 76 µM; nearly all actives have a fitted effect of over 40% in size
# In short: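 Reporter secretion upon ER calcium depletion (100 nM thapsigargin, 4 h, 37C) is measured as medium luminescence with coelenterazine, after 16 h compound pretreatment of SH-SY5Y-GLuc-SERCaMP cells; primary at three concentrations up to 38.3 uM, follow-up at 11 (up to 76.6 uM).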
# [16] = Cell Viability qHTS for small molecule stabilizers of the endoplasmic reticulum resident proteome (AID 1508629); details: cell viability counter-screen, 100 nM thapsigargin for final 4 h;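 further: human SH-SY5Y neuroblastoma cells carrying the GLuc-SERCaMP reporter; compound exposure about 46 h in total before the viability read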
# Sequence of Papain (Carica papaya) (P00784 whole entry, looked up): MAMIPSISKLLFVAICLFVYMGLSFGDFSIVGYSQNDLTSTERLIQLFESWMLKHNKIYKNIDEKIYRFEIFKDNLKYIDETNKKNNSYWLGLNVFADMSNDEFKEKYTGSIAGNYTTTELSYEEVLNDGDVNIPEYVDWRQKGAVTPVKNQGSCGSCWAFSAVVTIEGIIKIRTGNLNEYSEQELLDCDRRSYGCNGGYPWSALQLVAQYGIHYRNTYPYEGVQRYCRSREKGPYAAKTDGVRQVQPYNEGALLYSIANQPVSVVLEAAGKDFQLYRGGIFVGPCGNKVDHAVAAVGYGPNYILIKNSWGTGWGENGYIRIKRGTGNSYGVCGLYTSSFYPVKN
# Sequence of Calcium and integrin-binding protein 1 (Homo sapiens) (Q99828 whole entry, looked up): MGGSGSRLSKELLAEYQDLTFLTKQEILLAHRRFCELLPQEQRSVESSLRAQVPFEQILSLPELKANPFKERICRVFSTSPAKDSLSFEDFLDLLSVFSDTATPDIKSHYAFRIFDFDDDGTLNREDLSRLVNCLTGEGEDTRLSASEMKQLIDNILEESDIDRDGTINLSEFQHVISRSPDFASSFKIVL
# Sequence of Cytochrome P450 2C9 (Homo sapiens) (P11712 whole entry, looked up): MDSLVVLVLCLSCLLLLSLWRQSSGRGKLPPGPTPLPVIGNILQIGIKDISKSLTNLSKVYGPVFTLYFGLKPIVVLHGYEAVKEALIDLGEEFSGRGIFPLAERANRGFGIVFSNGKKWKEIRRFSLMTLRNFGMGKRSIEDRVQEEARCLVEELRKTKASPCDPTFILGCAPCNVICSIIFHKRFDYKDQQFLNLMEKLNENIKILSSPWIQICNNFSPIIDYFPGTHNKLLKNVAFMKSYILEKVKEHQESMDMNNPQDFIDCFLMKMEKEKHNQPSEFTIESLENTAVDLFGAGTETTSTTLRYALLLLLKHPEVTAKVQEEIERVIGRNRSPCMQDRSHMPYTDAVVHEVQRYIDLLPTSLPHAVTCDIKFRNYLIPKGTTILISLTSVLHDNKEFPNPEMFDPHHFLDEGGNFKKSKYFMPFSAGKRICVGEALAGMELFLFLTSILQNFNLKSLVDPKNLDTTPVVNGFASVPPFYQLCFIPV
# Sequence of Rap guanine nucleotide exchange factor 4 (Homo sapiens) (Q8WZA2 whole entry, looked up): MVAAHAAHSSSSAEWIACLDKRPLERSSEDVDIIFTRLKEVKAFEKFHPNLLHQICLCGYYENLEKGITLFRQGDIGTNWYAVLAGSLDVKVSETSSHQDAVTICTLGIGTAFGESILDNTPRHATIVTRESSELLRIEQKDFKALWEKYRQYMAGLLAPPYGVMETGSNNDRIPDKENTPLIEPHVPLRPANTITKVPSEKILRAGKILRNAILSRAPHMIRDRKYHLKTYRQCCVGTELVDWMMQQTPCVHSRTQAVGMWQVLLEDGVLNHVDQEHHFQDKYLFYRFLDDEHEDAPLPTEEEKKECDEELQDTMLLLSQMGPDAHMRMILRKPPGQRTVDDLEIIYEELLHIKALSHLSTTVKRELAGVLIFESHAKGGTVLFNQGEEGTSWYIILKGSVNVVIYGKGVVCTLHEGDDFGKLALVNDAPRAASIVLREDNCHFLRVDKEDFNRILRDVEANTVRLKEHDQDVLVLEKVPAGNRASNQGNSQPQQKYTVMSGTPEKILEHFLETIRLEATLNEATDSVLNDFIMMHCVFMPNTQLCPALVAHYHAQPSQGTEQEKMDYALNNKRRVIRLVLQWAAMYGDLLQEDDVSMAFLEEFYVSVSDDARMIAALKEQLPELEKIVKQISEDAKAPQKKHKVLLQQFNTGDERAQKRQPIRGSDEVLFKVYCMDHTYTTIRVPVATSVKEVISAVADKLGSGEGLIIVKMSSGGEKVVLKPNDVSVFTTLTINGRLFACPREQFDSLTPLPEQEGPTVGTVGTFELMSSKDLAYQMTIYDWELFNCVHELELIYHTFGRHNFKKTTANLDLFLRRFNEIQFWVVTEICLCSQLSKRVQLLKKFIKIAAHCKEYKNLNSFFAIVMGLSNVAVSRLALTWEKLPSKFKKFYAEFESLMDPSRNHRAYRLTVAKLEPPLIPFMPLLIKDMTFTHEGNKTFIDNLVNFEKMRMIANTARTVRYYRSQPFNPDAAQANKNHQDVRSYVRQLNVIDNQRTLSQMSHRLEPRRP
# Sequence of Rap guanine nucleotide exchange factor 3 (Homo sapiens) (O95398 whole entry, looked up): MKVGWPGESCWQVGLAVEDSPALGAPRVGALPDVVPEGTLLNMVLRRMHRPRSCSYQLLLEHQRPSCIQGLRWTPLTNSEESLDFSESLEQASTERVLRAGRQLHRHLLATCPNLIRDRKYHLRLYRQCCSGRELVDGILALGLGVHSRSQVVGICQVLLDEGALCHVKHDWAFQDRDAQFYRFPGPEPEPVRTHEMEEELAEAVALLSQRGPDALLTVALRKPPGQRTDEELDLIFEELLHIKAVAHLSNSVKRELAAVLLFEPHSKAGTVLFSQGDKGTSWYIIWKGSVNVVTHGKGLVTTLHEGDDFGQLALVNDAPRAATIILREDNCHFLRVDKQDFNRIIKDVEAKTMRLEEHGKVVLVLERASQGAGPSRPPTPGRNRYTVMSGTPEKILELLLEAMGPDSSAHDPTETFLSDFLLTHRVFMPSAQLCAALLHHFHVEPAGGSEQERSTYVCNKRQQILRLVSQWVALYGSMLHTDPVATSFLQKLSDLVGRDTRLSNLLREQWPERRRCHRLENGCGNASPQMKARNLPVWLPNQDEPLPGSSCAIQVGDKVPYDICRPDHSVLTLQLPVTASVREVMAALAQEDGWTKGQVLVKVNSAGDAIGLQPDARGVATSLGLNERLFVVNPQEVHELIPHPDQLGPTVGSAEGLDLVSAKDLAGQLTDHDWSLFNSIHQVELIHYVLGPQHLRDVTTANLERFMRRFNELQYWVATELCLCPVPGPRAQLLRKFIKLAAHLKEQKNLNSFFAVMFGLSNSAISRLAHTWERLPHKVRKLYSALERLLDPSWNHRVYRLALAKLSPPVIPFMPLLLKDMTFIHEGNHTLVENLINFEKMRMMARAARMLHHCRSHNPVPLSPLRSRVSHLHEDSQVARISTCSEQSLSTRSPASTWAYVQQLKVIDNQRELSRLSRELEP
# Sequence of Cytochrome P450 2D6 (Homo sapiens) (P10635 whole entry, looked up): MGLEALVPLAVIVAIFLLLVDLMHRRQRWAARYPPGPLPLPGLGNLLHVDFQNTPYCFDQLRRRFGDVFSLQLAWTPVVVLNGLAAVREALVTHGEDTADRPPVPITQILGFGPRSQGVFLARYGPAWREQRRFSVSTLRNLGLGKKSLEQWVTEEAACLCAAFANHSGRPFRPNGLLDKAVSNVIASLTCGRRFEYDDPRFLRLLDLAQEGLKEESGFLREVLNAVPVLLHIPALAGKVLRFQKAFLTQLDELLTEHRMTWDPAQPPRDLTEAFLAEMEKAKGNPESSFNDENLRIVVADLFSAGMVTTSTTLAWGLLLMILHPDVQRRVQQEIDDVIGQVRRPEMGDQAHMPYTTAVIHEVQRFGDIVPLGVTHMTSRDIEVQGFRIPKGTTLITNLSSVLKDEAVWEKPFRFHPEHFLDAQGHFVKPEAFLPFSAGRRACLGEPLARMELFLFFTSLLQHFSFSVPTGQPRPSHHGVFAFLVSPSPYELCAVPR
compound,measurement,setting,value
O=C(CCN1CCN(CCO)CC1)N1c2ccccc2Sc2ccc(C(F)(F)F)cc21,Potency,[1],inactive
same,Potency,[2],inactive
same,Potency,[3],inactive
same,Potency,[4],inactive
same,Potency,[5],inactive
same,Potency,[6],inactive
C=CC(=O)c1ccc(CCCCCC)cc1,Potency,[1],inactive
same,Potency,[7],inactive
COC(=O)C1=C(C)NC(C)=C(C(=O)OCC(C)C)C1c1ccccc1[N+](=O)[O-] (configuration not stated),Potency,[1],inactive
same,Potency,[8],inactive
same,Potency,[6],26.6 µM (active)
CC1(C)S[C@@H]2[C@H](NC(=O)[C@H](N)c3ccccc3)C(=O)N2[C@H]1C(=O)O,Potency,[1],inactive
same,Potency,[2],inactive
same,Potency,[3],inactive
same,Potency,[5],inactive
CC(C(=O)O)c1ccc(C(=O)c2cccs2)cc1 (configuration not stated),Potency,[1],inactive
same,Potency,[7],inactive
same,Potency,[2],inactive
same,Potency,[3],inactive
same,Potency,[4],7.76 µM (active)
NO,Potency,[1],inactive
same,Potency,[7],inactive
same,Potency,[9],inactive
O=C(OCc1ccccc1)c1ccccc1,Potency,[1],inactive
same,Potency,[7],inactive
same,Potency,[2],inactive
same,Potency,[3],inactive
same,Potency,[4],inactive
same,Potency,[5],inactive
C#CCN1C(C)=C(C(=O)OC)C(c2cccc([N+](=O)[O-])c2)C(C(=O)OCC)=C1C (configuration not stated),Potency,[1],inactive
same,Potency,[7],inactive
same,Potency,[10],inactive
same,Potency,[11],inactive
Nc1ccc(O)c(C(=O)O)c1,Potency,[1],inactive
same,Potency,[2],inactive
same,Potency,[3],inactive
same,Potency,[4],inactive
Nc1cc(-c2ccncc2)c[nH]c1=O,Potency,[1],inactive
same,Potency,[2],inactive
same,Potency,[3],12.3 µM (active)
same,Potency,[4],11 µM (active)
same,Potency,[5],inactive
same,Potency,[6],inactive
same,Potency,[12],inactive
same,Potency,[10],inactive
same,Potency,[11],inactive
CC(COc1ccc(/C=C/c2ccccc2)cc1)[N+](C)(C)C (configuration not stated),Potency,[1],inactive
same,Potency,[7],inactive
Cc1nc2ccccc2n1Cc1ccc(Cl)cc1,Potency,[1],inactive
same,Potency,[2],inactive
same,Potency,[3],7.76 µM (active)
same,Potency,[4],11 µM (active)
Cc1ccc(C(=O)c2ccc(CC(=O)O)n2C)cc1,Potency,[1],inactive
same,Potency,[2],inactive
same,Potency,[3],inactive
same,Potency,[4],inactive and 15.1 µM (active)
same,Potency,[5],inactive
same,Potency,[6],inactive
O=C(O)CNC(=O)C(CS)Cc1ccccc1 (configuration not stated),outcome,[13],inactive
same,Potency,[9],inactive
COCCOc1cc2nc[nH]c(=O)c2cc1OCCOC,outcome,[13],inactive
same,Potency,[9],inactive
O=C(Nc1ccncc1)c1cc([N+](=O)[O-])ccc1Cl,outcome,[13],inactive
same,Potency,[7],inactive
same,Potency,[9],inactive
CN(CCCOc1ccc(Cc2ccccc2)cc1)CCC(=O)O,outcome,[13],inactive
same,Potency,[3],inactive
same,Potency,[4],inactive
same,Potency,[9],inactive
CCCCN(CC)c1nc(C)nc2c1c(C)cn2-c1c(C)cc(C)cc1C,outcome,[13],inactive
same,Potency,[8],inactive
same,Potency,[3],inactive
same,Potency,[4],12 µM (active)
same,Potency,[9],inactive
COc1ccc(C(=O)/C(Cc2cc(OC)c(OC)c(OC)c2)=C(\C(=O)O)c2ccc3c(c2)OCO3)cc1,outcome,[13],inactive
same,Potency,[9],inactive
NS(=O)(=O)c1ccc(-n2nc(C(F)(F)F)cc2-c2ccc(Cl)cc2)cc1,outcome,[13],inactive
same,Potency,[3],7.56 µM (active)
same,Potency,[4],10.7 µM (active)
same,Potency,[9],inactive
CNC(=O)[C@H]1O[C@@H](n2cnc3c(NCc4cccc(I)c4)ncnc32)[C@H](O)[C@@H]1O,outcome,[13],inactive
same,Potency,[7],inactive
same,Potency,[9],inactive
N[C@H](CCCP(=O)(O)O)C(=O)O,outcome,[13],inactive
same,Potency,[7],inactive
same,Potency,[9],inactive
CCNc1nc2c(ncn2[C@H]2C[C@H](O)[C@@H](CO)O2)c(=O)[nH]1,outcome,[13],inactive
same,Potency,[8],inactive
same,Potency,[9],inactive
same,Potency,[5],inactive
same,Potency,[6],inactive
C=CC(N)CCC(=O)O (configuration not stated),outcome,[13],inactive
same,Potency,[9],inactive
O=C(CCSCc1ccco1)NNC(=O)N1Cc2ccccc2Oc2ccc(Cl)cc21,outcome,[13],inactive
same,Potency,[9],inactive
COc1ccccc1CN[C@@H]1CCCN[C@@H]1c1ccccc1,outcome,[13],inactive
same,Potency,[9],inactive
COc1ccc(/C=C/c2nc(NCCCN(C)C)c3ccccc3n2)cc1,outcome,[13],inactive
same,Potency,[9],28.2 µM (active)
O=c1cc(-c2ccccc2)oc2c(O)c(O)ccc12,outcome,[13],inactive
same,Potency,[9],inactive
O=C(Nc1ccc2[nH]ncc2c1)C1CCC1,outcome,[13],inactive
same,Potency,[8],inactive
same,Potency,[9],inactive
same,Potency,[5],inactive
same,Potency,[6],inactive
O=C(NOCC1CC1)c1cc(Br)c(F)c(F)c1Nc1ccc(I)cc1Cl,outcome,[13],inactive
same,Potency,[9],inactive
Fc1ccc2[nH]c(CN3CCN(c4ccccn4)CC3)cc2c1,outcome,[13],inactive
same,Potency,[8],inactive
same,Potency,[3],5.35 µM (active)
same,Potency,[4],6.74 µM (active)
same,Potency,[9],inactive
c1cnc2c(c1)ccc1cccnc12,outcome,[13],inactive
same,Potency,[7],inactive
same,Potency,[9],15.8 µM (active)
Fc1cccc(/C=N/N=C/c2cccc(F)c2)c1,outcome,[13],inactive
same,Potency,[7],inactive
same,Potency,[9],inactive
CS(=O)(=O)c1ccc(-n2nc(C(F)(F)F)cc2-c2ccc(F)cc2)cc1,outcome,[13],inactive
same,Potency,[8],inactive
same,Potency,[3],9.52 µM (active)
same,Potency,[4],3.38 µM (active)
same,Potency,[9],inactive
same,Potency,[5],inactive
CCCCCCCCCCCCOCCO,Potency,[1],inactive
same,Potency,[2],inactive
same,Potency,[4],inactive
same,Potency,[5],inactive
COc1ccc(-c2cc(=O)c3c(O)c(OC)c(OC)cc3o2)cc1O,outcome,[13],inactive
same,Potency,[9],inactive
CC[C@H]1OC(=O)[C@H](C)C(O[C@H]2C[C@@](C)(OC)[C@@H](O)[C@H](C)O2)[C@H](C)[C@@H](OC2O[C@H](C)C[C@H](N(C)C)[C@H]2O)[C@](C)(O)C[C@@H](C)CN(C)[C@H](C)[C@@H](O)[C@]1(C)O (some centres not stated),outcome,[13],inactive
same,Potency,[9],inactive
Nc1nc(SCc2ccc([N+](=O)[O-])cc2)c2ncn([C@@H]3O[C@H](CO)[C@@H](O)[C@H]3O)c2n1,outcome,[13],inactive
same,Potency,[7],inactive
same,Potency,[9],inactive
O=C(Nc1ccccc1)c1cc([N+](=O)[O-])ccc1Cl,outcome,[13],inactive
same,Potency,[14],inactive
same,Potency,[15],inactive
same,max response,[16],-26.2% (inactive)
same,Potency,[7],inactive
same,Potency,[9],inactive
